Bioassay records: PubChem, several laboratories
The list is not random: actives were taken first. Their share in the collection is about 4.6%.
FAS-TE inh = blocks the thioesterase domain of human fatty acid synthase. P49327. recombinant FAS-TE, OMFH fluorogenic substrate, fluorescence endpoint. inhibition, % at 15 µM. actives 0.67% (n = 360,000). AID 602261;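 active means compounds whose normalised, plate-corrected inhibition of enzyme fluorescence in the single-dose primary screen is 50% or more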;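 further: 0% = DMSO with enzyme and 100% = substrate without enzyme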
ADAM17 inh = inhibits human ADAM17 | P78536 | recombinant ADAM17, EDANS/DABCYL FRET peptide cleavage | inhibition, % at 6.95 µM | actives 0.83% (n = 370,000) | AID 720648;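 active means inhibition above the mean of compounds lying between control limits plus 3 SD, set per campaign, cut at about 8.5% in these data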;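 further: 0% = DMSO-only wells as the low control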
GRIN3A LBD mod = NR3A (human) ligand-binding domain modulation | NR3A LBD differential scanning fluorimetry, Tm shift; 0% = protein alone, 100% = glycine-bound protein | Tm shift relative to glycine control, % at 25 µM | actives 2.5% (n = 340,000) | AID 1259313;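 active means melting temperature shift of at least 10% of the positive control shift, at one fixed dose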
proKLK7 act = activates the human kallikrein-7 zymogen; AID 652039; activation, % at 7 µM; purified proKLK7, EDANS-DABCYL substrate fluorescence; 100% is mature enzyme control, 0% vehicle; actives 0.9% (n = 370,000); P49862;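 active means activation above the mean of all tested compounds plus 3 SD, computed per campaign excluding outliers beyond control limits, cut at about 13% in these data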
ADAM10 inh = inhibits human ADAM10; O14672; recombinant ADAM10, EDANS/DABCYL FRET peptide cleavage, 3 h; inhibition, % at 7 µM; AID 720582; actives 0.62% (n = 370,000);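 active means inhibition above a per-campaign cutoff equal to the mean of compounds falling between control-based bounds plus 3 SD, cut at about 20% in these data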;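 further: 0% = DMSO wells while the 100% control is not disclosed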
* marks the source's active call; other numbers are inactive results.

What do the screens show for `Cc1cccc2cc3c(N)c(C#N)sc3nc12`?
FAS-TE inh: 7.5; ADAM17 inh: -7.4; GRIN3A LBD mod: 35.5*; proKLK7 act: 1.8; ADAM10 inh: -25.6

Results for O=C(O)CN1C(=O)/C(=C\c2cc(Br)ccc2OCc2ccc(Cl)cc2Cl)SC1=S ?
FAS-TE inh: 86.1*; GRIN3A LBD mod: 29.4*

Results for CN(Cc1ccccc1)C(=O)OCc1cn(Cc2ccc(F)c(F)c2)nn1 ?
ADAM17 inh: 0.8; proKLK7 act: -0.1; ADAM10 inh: 2.7

How did COc1ccc(-c2csc(NS(=O)(=O)c3ccc([N+](=O)[O-])cc3)n2)cc1 do in these assays?
FAS-TE inh: 42.0; ADAM17 inh: 2.3; GRIN3A LBD mod: 8.2; proKLK7 act: -0.4; ADAM10 inh: 0.7

What do the screens show for `CCOC(=O)c1nnn(-c2nonc2N)c1CN1CCCCCC1`?
FAS-TE inh: -4.9; ADAM17 inh: 2.4; GRIN3A LBD mod: 2.4; proKLK7 act: -0.3; ADAM10 inh: 0.3

What do the screens show for `CCCCN1CC(=O)N2[C@H](C[C@@]3(C)c4ccccc4N(S(=O)(=O)c4ccccc4)[C@@H]23)C1=O`?
ADAM17 inh: -4.0; proKLK7 act: 0.8; ADAM10 inh: -3.3

What do the screens show for `COc1cc(/C=C2/C(=O)ON=C2C)cc(Cl)c1O`?
FAS-TE inh: -0.7; ADAM17 inh: -3.1; GRIN3A LBD mod: 25.6*; proKLK7 act: 0.5; ADAM10 inh: -6.7

Results for CC(C)(C)NC(=O)C(c1cccnc1)N(C(=O)c1cnc[nH]1)c1ccc(C(C)(C)C)cc1 (centres undefined) ?
ADAM17 inh: 1.1; ADAM10 inh: 4.0

Results for Nc1ccccc1Nc1cc(-c2ccccc2)nn1-c1cccc(Cl)c1 ?
FAS-TE inh: 33.8; ADAM17 inh: 7.2; GRIN3A LBD mod: 11.2*; proKLK7 act: 0.5; ADAM10 inh: 16.9

Results for COc1ccc(S[C@]2(C(=O)N3CCCC3)CC(=O)N(c3ccccc3OC)[C@@H]2c2ccc(OC)cc2)cc1 ?
ADAM17 inh: 7.4; proKLK7 act: 0.0; ADAM10 inh: 8.9

Results for C=CCn1c(CNC(=O)c2cccs2)nnc1SCC(=O)c1ccc(Br)cc1 ?
FAS-TE inh: 1.4; ADAM17 inh: 3.0; GRIN3A LBD mod: 13.3*; proKLK7 act: 0.4; ADAM10 inh: 9.3

What do the screens show for `Cc1nn2c(N3CCN(C4CCCC4)CC3)cc(C(C)(C)C)nc2c1-c1ccccc1`?
FAS-TE inh: 4.8; ADAM17 inh: -6.1; GRIN3A LBD mod: 12.7*; proKLK7 act: -0.3; ADAM10 inh: -6.4

How did COc1ccc(C(=O)Nc2cc(C(F)(F)F)ccc2-n2cnc3ccccc32)cc1 do in these assays?
FAS-TE inh: 14.2; ADAM17 inh: 2.3; GRIN3A LBD mod: 13.7*; proKLK7 act: 0.4; ADAM10 inh: 1.7

Results for O=C(COc1ccc(-c2ccccc2)cc1)N/N=C/c1cc(O)ccc1Br ?
FAS-TE inh: 22.7; ADAM17 inh: 8.2; GRIN3A LBD mod: 20.2*; proKLK7 act: -0.5; ADAM10 inh: 15.3

Results for COC(=O)[C@]12C[C@H](CC(=O)N3CCCC3)C(=O)N(Cc3cccc4ccccc34)C1=C[C@H](C1CCCC1)O[C@@H]2C ?
ADAM17 inh: 7.4; proKLK7 act: 0.2; ADAM10 inh: 10.9

Results for C[C@H](O)[C@@H]1CN2CCc3ccc(-c4ccc5c(c4)OCO5)cc3[C@@H]2C[C@@H]1N(C)C(=O)c1ccco1 ?
ADAM17 inh: -1.6; proKLK7 act: 0.0; ADAM10 inh: -3.4

Results for COc1ccc(Nc2nc3ccccc3s2)cc1 ?
FAS-TE inh: 10.7; ADAM17 inh: 2.7; GRIN3A LBD mod: 28.6*; proKLK7 act: -0.1; ADAM10 inh: 12.7

What do the screens show for `O=C(NCc1cccc2ccccc12)C1CCCN(c2nc3ccccc3o2)C1` (centres undefined)?
ADAM17 inh: 1.3; proKLK7 act: -0.1; ADAM10 inh: -1.4

How did O=C1CC(c2ccccc2)CN1C(=O)c1ccccc1 (centres undefined) do in these assays?
FAS-TE inh: 0.3; ADAM17 inh: -0.7; GRIN3A LBD mod: 12.5*; proKLK7 act: 0.0; ADAM10 inh: 3.4

What do the screens show for `COc1ccc(-c2csc(-c3ccc(O)cc3)n2)cc1`?
FAS-TE inh: 18.0; ADAM17 inh: -2.7; GRIN3A LBD mod: 23.8*; proKLK7 act: -3.4; ADAM10 inh: -13.8

Results for O=C(NCCN1CCCC1)C1CC(=O)N(C2CCCCC2)C1 (centres undefined) ?
FAS-TE inh: -6.4; ADAM17 inh: 0.0; GRIN3A LBD mod: 19.5*; proKLK7 act: -0.1; ADAM10 inh: -1.7

How did Cc1occc1C(=O)N/N=C/c1cccs1 do in these assays?
FAS-TE inh: -6.8; ADAM17 inh: -3.1; GRIN3A LBD mod: -0.9; proKLK7 act: -0.2; ADAM10 inh: -5.6

How did COC(=O)[C@H]1C[C@@]2(C)c3ccccc3N(S(=O)(=O)c3ccccc3)[C@H]2N1 do in these assays?
ADAM17 inh: -3.1; proKLK7 act: 0.4; ADAM10 inh: 1.8

What do the screens show for `CCOc1ccccc1Oc1c(C)oc2cc(OC(=O)N3CCOCC3)ccc2c1=O`?
FAS-TE inh: -4.6; ADAM17 inh: -2.1; GRIN3A LBD mod: 0.2; proKLK7 act: -1.2; ADAM10 inh: -18.5

Results for COc1ccc2nc(NC(=O)CSC3=NCCS3)sc2c1 ?
FAS-TE inh: -6.0; ADAM17 inh: 1.6; GRIN3A LBD mod: -1.3; proKLK7 act: 0.7; ADAM10 inh: 3.6

Results for O=C(Nc1ccc2nc(-c3cccs3)[nH]c2c1)c1cccs1 ?
FAS-TE inh: -1.7; ADAM17 inh: -25.8; GRIN3A LBD mod: 25.6*; proKLK7 act: 0.3; ADAM10 inh: -89.8

Results for O=C(NCc1ccccc1)c1onc(CSc2ccccc2)c1C(=O)NCc1ccccc1 ?
FAS-TE inh: 23.4; ADAM17 inh: 4.9; GRIN3A LBD mod: -3.1; proKLK7 act: 0.3; ADAM10 inh: 11.8

What do the screens show for `Nc1cc2c(cc1Cl)-c1ccc([N+](=O)[O-])cc1C2=NO`?
FAS-TE inh: -53.4; ADAM17 inh: 1.4; GRIN3A LBD mod: 477.2*; proKLK7 act: 0.0; ADAM10 inh: -5.3

How did O=C(CN1CCN(c2ccccc2)CC1)Nc1ccccc1Cl do in these assays?
FAS-TE inh: 20.5; ADAM17 inh: -1.4; GRIN3A LBD mod: -0.4; proKLK7 act: 0.6; ADAM10 inh: 5.5

Results for S=C(NCc1ccc2[nH]c3c(c2c1)CCCC3)Nc1ccccc1Cl ?
FAS-TE inh: 11.8; ADAM17 inh: 3.5; GRIN3A LBD mod: 11.3*; proKLK7 act: 0.5; ADAM10 inh: 11.6

What do the screens show for `CCCCNC(=O)C(=O)N/N=C/c1ccc(OCC(=O)Nc2cccc(OC)c2)c(OC)c1`?
FAS-TE inh: -5.4; ADAM17 inh: 2.3; GRIN3A LBD mod: 10.6*; proKLK7 act: -0.4; ADAM10 inh: 6.2

Results for O=C(c1cc(-c2cccc(Cl)c2)nc2ccccc12)N1CCN(c2ccccn2)CC1 ?
FAS-TE inh: 32.7; ADAM17 inh: 2.9; GRIN3A LBD mod: -3.8; proKLK7 act: -1.1; ADAM10 inh: 16.3

What do the screens show for `COCCNC(=S)N/N=C(\C)c1cccc(C(F)(F)F)c1`?
FAS-TE inh: 3.0; ADAM17 inh: 2.9; GRIN3A LBD mod: 51.6*; proKLK7 act: -0.4; ADAM10 inh: 0.3
